Screens from PubChem.
Sampled rows, rich in hits. Any-hit rate of the full collection: about 6.1%.
D3 antag: qHTS of D3 Dopamine Receptor Antagonist: qHTS | max response, negative = inhibition, % | D3R cells, DiscoveRx beta-arrestin luminescence, antagonist mode; hits give low values | D(3) dopamine receptor (Homo sapiens), P35462 | 360,000 compounds, 2.5% hits | AID 652054, 2013; in the data active = max response below about -50%; also: % is scaled to controls: 0 for no effect and ±100 for the full control effect
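Cells plated overnight at 1500 cells/well, then exposed to library compounds with dopamine controls for 90 minutes at 37 degrees C. DiscoveRx reagent added for 30–60 minutes at room temperature; luminescence read, quantitative HTS format.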
D1 PAM: Potentiators of Human D1 Dopamine Receptor: qHTS; D(1A) dopamine receptor (Homo sapiens), P21728; HEK293 TREx D1 cells, calcium flux, dopamine EC20 potentiation; potentiation, % at 10 µM; 360,000 compounds, 0.036% hits; AID 504651, 2011; in the data active = potentiation above about 30%; also: 0% is about no effect
Target sequence (P21728 whole entry, looked up): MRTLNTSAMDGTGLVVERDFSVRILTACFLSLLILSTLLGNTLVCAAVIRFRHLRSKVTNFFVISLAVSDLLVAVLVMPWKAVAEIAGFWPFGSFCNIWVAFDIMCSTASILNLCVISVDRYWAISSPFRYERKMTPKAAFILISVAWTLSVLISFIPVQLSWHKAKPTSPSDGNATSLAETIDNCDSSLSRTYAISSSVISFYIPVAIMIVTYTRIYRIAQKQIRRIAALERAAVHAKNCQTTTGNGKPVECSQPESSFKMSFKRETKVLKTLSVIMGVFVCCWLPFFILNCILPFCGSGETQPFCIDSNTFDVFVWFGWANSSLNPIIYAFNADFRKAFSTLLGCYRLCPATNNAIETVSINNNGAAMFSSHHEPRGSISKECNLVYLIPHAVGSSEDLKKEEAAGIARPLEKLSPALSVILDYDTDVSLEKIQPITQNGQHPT
D1 antagonist: Antagonist of Human D 1 Dopamine Receptor: qHTS; D(1A) dopamine receptor (Homo sapiens), P21728; HEK293 TREx D1 cells, calcium flux, dopamine EC80; hits give low values; activity change, negative = inhibition, % at 10 µM; 360,000 compounds, 3.2% hits; AID 504652, 2011; in the data active = activity change below about -30%; also: % is scaled to controls: 0 for no effect and ±100 for the full control effect
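After overnight tetracycline induction at 30 C, force-coupled D1 HEK293 cells took up a no-wash calcium dye at room temperature. Compounds were added and monitored 180 s, and the response to EC80 dopamine was then recorded.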
D3 ag: qHTS of D3 Dopamine Receptor Agonist: qHTS. AID 652048, 2013. D3R DiscoveRx beta-arrestin cells, luminescence, 90 min. max activation, %. D(3) dopamine receptor (Homo sapiens), P35462. 410,000 compounds, 0.58% hits; in the data active = max activation above about 30%; also: 0% is about no effect
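Cells at 1500/well, incubated overnight, then treated with pinned compounds (dopamine as control) for 90 min at 37 degrees C. DiscoveRx reagent added for 30 - 60 minutes at room temperature; luminescence read.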
D1 ag: Allosteric Agonists of the Human D1 Dopamine Receptor: qHTS. D(1A) dopamine receptor (Homo sapiens), P21728. HEK293 T-REx D1 cells, calcium flux, agonist mode. 360,000 compounds, 1% hits. activation, % at 2 µM; in the data active = activation above about 30%; also: 0% is about no effect
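Inducible HEK293 T-REx D1 cells, force-coupled to calcium signalling, were plated at 4000 cells/well with tetracycline and held overnight at 30 C. After no-wash calcium dye loading, compound-evoked calcium rise over 180 s flagged agonists.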
* hit, by the source's call; ! = not confirmed by another sample.

What do the screens show for `COc1ccc(S(=O)(=O)Nc2cc(Cl)ccc2-n2cncn2)cc1`?
D3 antag: 2; D1 PAM: -1; D1 antagonist: -62*; D3 ag: 5; D1 ag: 0

How did COc1ccccc1-c1nnc(NC(=O)c2ccc(S(=O)(=O)N(C)Cc3ccccc3)cc2)o1 do in these assays?
D3 antag: -78*; D1 PAM: 2; D1 antagonist: -6; D3 ag: 4; D1 ag: 2

Results for N=c1oc2ccc(Br)cc2cc1C(=O)NCc1ccc(F)cc1 ?
D3 antag: 0; D1 PAM: 0; D1 antagonist: 10; D3 ag: 1; D1 ag: 1

Results for CC(C)=CCC[C@H](C)CC1Cc2[nH]c(=S)[nH]c(=O)c2C(c2ccc(F)cc2)O1 (stereo partly specified) ?
D3 antag: 11; D3 ag: 7

How did Cc1cc(Cl)cc(C)c1OCCCCN1CCOCC1 do in these assays?
D3 antag: -58*; D1 PAM: -8; D1 antagonist: -15; D3 ag: -16; D1 ag: 2

How did COc1ccc2nc(N(CCN(C)C)C(=O)c3ccc4ccccc4c3)sc2c1 do in these assays?
D3 antag: -63*; D1 PAM: 2; D1 antagonist: -7; D3 ag: -2; D1 ag: 1

How did CCCSc1oc(-c2ccco2)nc1S(=O)(=O)c1ccc(Br)cc1 do in these assays?
D1 PAM: 2; D1 antagonist: -36*; D3 ag: -1; D1 ag: 17

How did O=C(NC1CCCCC1)C(CCc1ccccc1)N1CCc2ccccc2C1 (stereo unspecified) do in these assays?
D3 antag: -59*; D3 ag: -14

What do the screens show for `CCCc1nc2oc3c(NCCCN(C)C)ncnc3c2c2c1CCCC2`?
D3 antag: -15; D1 PAM: 3; D1 antagonist: 9; D3 ag: -11; D1 ag: 4

Results for COC(=O)c1sc(N)c(C(=O)OC)c1COC(=O)CNS(=O)(=O)c1cccc(C#N)c1 ?
D3 antag: -3; D1 PAM: 6; D1 antagonist: -33*; D3 ag: -8; D1 ag: 1

How did O=C(Nc1ccc(Cc2ccncc2)cc1)c1ccc(S(=O)(=O)N2CCCC2)cc1 do in these assays?
D3 antag: 39; D1 PAM: -7; D1 antagonist: -39*; D3 ag: -1; D1 ag: 23

Results for COc1ccc(Oc2ccc(N/C=C3\CCCC3=O)cc2)cc1 ?
D3 antag: 0; D1 PAM: -5; D1 antagonist: 3; D3 ag: -9; D1 ag: 7

How did Cc1cccc(CCNC(=O)c2ccc3c(c2)N(Cc2ccccc2F)C(=O)c2ccccc2S3)c1 do in these assays?
D1 PAM: -1; D1 antagonist: -7; D3 ag: 7; D1 ag: 5

Results for O=C(COC(=O)COc1ccc(Cl)cc1)NC1CCCCC1 ?
D3 antag: -13; D1 PAM: -4; D1 antagonist: 14; D3 ag: 1; D1 ag: 0

Results for Clc1ccc(OCCN2CCCCC2)cc1Cl ?
D3 antag: -79*; D1 PAM: -4; D1 antagonist: 22; D3 ag: -9; D1 ag: 7

How did O=C(NCC(c1cccnc1)N1CCc2ccccc2C1)C(=O)Nc1ccc(F)cc1F (stereo unspecified) do in these assays?
D1 PAM: 1; D1 antagonist: -4; D3 ag: -13; D1 ag: 1

Results for Cc1ccnc(NC(=S)NC(=O)/C=C/c2ccco2)c1 ?
D3 antag: -51*; D1 PAM: -3; D1 antagonist: -2; D3 ag: 2; D1 ag: 1

How did CCN(CC(=O)Nc1ccc2c(c1)OCCO2)C(=O)C1CC(=O)N(c2ccc(OC)cc2OC)C1 (stereo unspecified) do in these assays?
D3 antag: 2; D1 PAM: -8; D1 antagonist: 7; D3 ag: -1; D1 ag: 2
